Holding throughout (experiment): PBM; 200 nM protein, PBS
What all share (settings): dsDNA, one strand shown

Assay [1] addresses HESX1 (Homo sapiens, UniProt Q9UBX0 95-180, R165K).
The target of assay [2] is SHOX (Homo sapiens, UniProt O15266 103-189).
The target of another assay is ALX4 (Homo sapiens, UniProt Q9H161 200-286, Q225E).
The target of assay [3] is HESX1 (Homo sapiens, UniProt Q9UBX0 95-180).
The next assay has as its target MSX2 (Homo sapiens, UniProt P35548 130-214, R199I).
In assay [4] the target is ALX1 (Homo sapiens, UniProt Q15699 118-204, L144V).
Assay [5] has as its target ALX3 (Homo sapiens, UniProt O95076 139-225, N203Q).
The target in assay [6] is SHOX (Homo sapiens, UniProt O15266 103-189, R173C).
In assay [7] the target is ALX1 (Homo sapiens, UniProt Q15699 118-204, L144R).
In assay [8] the target is ALX3 (Homo sapiens, UniProt O95076 139-225).
The target of assay [9] is PROP1 (Homo sapiens, UniProt O75360 56-141).
Assay [10] concerns the target HESX1 (Homo sapiens, UniProt Q9UBX0 95-180, R109Q).
For assay [11], the target named is PROP1 (Homo sapiens, UniProt O75360 56-141, R99H).
Assay [12] concerns the target ALX3 (Homo sapiens, UniProt O95076 139-225, L168Q).
Assay [13] has as its target HESX1 (Homo sapiens, UniProt Q9UBX0 95-180, P111T).
For assay [14], the target named is ALX3 (Homo sapiens, UniProt O95076 139-225, L168V).
Assay [15] deals with PROP1 (Homo sapiens, UniProt O75360 56-141, F88S).
The target of assay [16] is HESX1 (Homo sapiens, UniProt Q9UBX0 95-180, F115L).
Assay [17] deals with ALX1 (Homo sapiens, UniProt Q15699 118-204).
Assay [18] concerns the target ALX3 (Homo sapiens, UniProt O95076 139-225, N203S).

SHOX (Homo sapiens, UniProt O15266 103-189, R173C), sequence (O15266 103-189 R173C): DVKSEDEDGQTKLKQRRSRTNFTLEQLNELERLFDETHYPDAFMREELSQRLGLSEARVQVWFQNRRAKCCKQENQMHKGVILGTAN
ALX3 (Homo sapiens, UniProt O95076 139-225), sequence (O95076 139-225): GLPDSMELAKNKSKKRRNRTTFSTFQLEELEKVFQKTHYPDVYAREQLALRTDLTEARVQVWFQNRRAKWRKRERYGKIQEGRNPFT
ALX3 (Homo sapiens, UniProt O95076 139-225, L168V), sequence (O95076 139-225 L168V): as the sequence (O95076 139-225) above, with L30V counted along it
SHOX (Homo sapiens, UniProt O15266 103-189), sequence (O15266 103-189): as the sequence (O15266 103-189 R173C) above, with C71R counted along it
HESX1 (Homo sapiens, UniProt Q9UBX0 95-180, F115L), sequence (Q9UBX0 95-180 F115L): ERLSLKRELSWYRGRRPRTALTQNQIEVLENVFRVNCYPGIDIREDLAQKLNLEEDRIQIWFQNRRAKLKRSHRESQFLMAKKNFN
ALX3 (Homo sapiens, UniProt O95076 139-225, L168Q), sequence (O95076 139-225 L168Q): as the sequence (O95076 139-225) above, with L30Q counted along it
ALX1 (Homo sapiens, UniProt Q15699 118-204, L144V), sequence (Q15699 118-204 L144V): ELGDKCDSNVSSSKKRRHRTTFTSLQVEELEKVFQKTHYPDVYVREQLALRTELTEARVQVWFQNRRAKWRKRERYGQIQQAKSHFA
HESX1 (Homo sapiens, UniProt Q9UBX0 95-180), sequence (Q9UBX0 95-180): as the sequence (Q9UBX0 95-180 F115L) above, with L21F counted along it
ALX1 (Homo sapiens, UniProt Q15699 118-204, L144R), sequence (Q15699 118-204 L144R): as the sequence (Q15699 118-204 L144V) above, with V27R counted along it
HESX1 (Homo sapiens, UniProt Q9UBX0 95-180, R165K), sequence (Q9UBX0 95-180 R165K): as the sequence (Q9UBX0 95-180 F115L) above, with L21F, R71K counted along it
ALX3 (Homo sapiens, UniProt O95076 139-225, N203S), sequence (O95076 139-225 N203S): as the sequence (O95076 139-225) above, with N65S counted along it
ALX3 (Homo sapiens, UniProt O95076 139-225, N203Q), sequence (O95076 139-225 N203Q): as the sequence (O95076 139-225) above, with N65Q counted along it
HESX1 (Homo sapiens, UniProt Q9UBX0 95-180, P111T), sequence (Q9UBX0 95-180 P111T): as the sequence (Q9UBX0 95-180 F115L) above, with P17T, L21F counted along it
MSX2, sequence (P35548 130-214 R199I): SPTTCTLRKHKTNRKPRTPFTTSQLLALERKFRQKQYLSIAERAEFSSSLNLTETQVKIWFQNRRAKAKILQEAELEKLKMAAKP
HESX1 (Homo sapiens, UniProt Q9UBX0 95-180, R109Q), sequence (Q9UBX0 95-180 R109Q): as the sequence (Q9UBX0 95-180 F115L) above, with R15Q, L21F counted along it
PROP1 (Homo sapiens, UniProt O75360 56-141, R99H), sequence (O75360 56-141 R99H): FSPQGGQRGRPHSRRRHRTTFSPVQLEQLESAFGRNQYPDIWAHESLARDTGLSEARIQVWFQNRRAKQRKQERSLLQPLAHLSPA
ALX4, sequence (Q9H161 200-286 Q225E): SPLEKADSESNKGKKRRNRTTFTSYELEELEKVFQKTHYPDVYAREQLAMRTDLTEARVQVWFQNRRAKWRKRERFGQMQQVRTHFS
ALX1 (Homo sapiens, UniProt Q15699 118-204), sequence (Q15699 118-204): as the sequence (Q15699 118-204 L144V) above, with V27L counted along it
PROP1 (Homo sapiens, UniProt O75360 56-141), sequence (O75360 56-141): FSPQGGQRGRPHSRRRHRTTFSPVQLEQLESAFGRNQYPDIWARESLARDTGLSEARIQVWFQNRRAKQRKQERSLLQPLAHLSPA
PROP1 (Homo sapiens, UniProt O75360 56-141, F88S), sequence (O75360 56-141 F88S): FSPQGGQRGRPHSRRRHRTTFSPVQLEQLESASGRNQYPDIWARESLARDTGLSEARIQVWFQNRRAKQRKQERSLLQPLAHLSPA

Regarding ACTAATTA, the binding signal in the assay with HESX1 [1] was 13.9 upbm affinity estimate (log intensity, higher = more binding, comparable within an allelic series); with SHOX [2], 13.2 upbm affinity estimate (log intensity, higher = more binding, comparable within an allelic series); in the assay with ALX4, 14.3 upbm affinity estimate (log intensity, higher = more binding, comparable within an allelic series); with HESX1 [3], 13.5 upbm affinity estimate (log intensity, higher = more binding, comparable within an allelic series); with MSX2, 13.5 upbm affinity estimate (log intensity, higher = more binding, comparable within an allelic series); in the assay with ALX1 [4], 12.4 upbm affinity estimate (log intensity, higher = more binding, comparable within an allelic series). Moreover, the binding signal with ALX3 [5] was 8.59 upbm affinity estimate (log intensity, higher = more binding, comparable within an allelic series); in the assay with SHOX [6], 10.6 upbm affinity estimate (log intensity, higher = more binding, comparable within an allelic series); in the assay with ALX1 [7], 12 upbm affinity estimate (log intensity, higher = more binding, comparable within an allelic series); in the assay with ALX3 [8] it was 12.9 upbm affinity estimate (log intensity, higher = more binding, comparable within an allelic series); with PROP1 [9] it was 12.2 upbm affinity estimate (log intensity, higher = more binding, comparable within an allelic series); with HESX1 [10], 10.5 upbm affinity estimate (log intensity, higher = more binding, comparable within an allelic series). The binding signal with PROP1 [11] is 12.4 upbm affinity estimate (log intensity, higher = more binding, comparable within an allelic series); with ALX3 [12], 11.5 upbm affinity estimate (log intensity, higher = more binding, comparable within an allelic series); with HESX1 [13] it was 12.4 upbm affinity estimate (log intensity, higher = more binding, comparable within an allelic series); in the assay with ALX3 [14] it was 11.2 upbm affinity estimate (log intensity, higher = more binding, comparable within an allelic series); with PROP1 [15], 8.34 upbm affinity estimate (log intensity, higher = more binding, comparable within an allelic series); with HESX1 [16], 8.35 upbm affinity estimate (log intensity, higher = more binding, comparable within an allelic series). Besides, the binding signal is 13 upbm affinity estimate (log intensity, higher = more binding, comparable within an allelic series) in the assay with ALX1 [17] and 8.73 upbm affinity estimate (log intensity, higher = more binding, comparable within an allelic series) with ALX3 [18].

For the sequence ACTAATTG, the binding signal in the assay with HESX1 [1] was 13 upbm affinity estimate (log intensity, higher = more binding, comparable within an allelic series); in the assay with SHOX [2], 12.3 upbm affinity estimate (log intensity, higher = more binding, comparable within an allelic series); in the assay with ALX4, 13.4 upbm affinity estimate (log intensity, higher = more binding, comparable within an allelic series); in the assay with HESX1 [3], 13 upbm affinity estimate (log intensity, higher = more binding, comparable within an allelic series); with MSX2, 13.1 upbm affinity estimate (log intensity, higher = more binding, comparable within an allelic series); in the assay with ALX1 [4], 11.9 upbm affinity estimate (log intensity, higher = more binding, comparable within an allelic series). Further, the binding signal is 8.32 upbm affinity estimate (log intensity, higher = more binding, comparable within an allelic series) with ALX3 [5]; 9.68 upbm affinity estimate (log intensity, higher = more binding, comparable within an allelic series) in the assay with SHOX [6]; 11.5 upbm affinity estimate (log intensity, higher = more binding, comparable within an allelic series) with ALX1 [7]; 12.5 upbm affinity estimate (log intensity, higher = more binding, comparable within an allelic series) with ALX3 [8]; 11.5 upbm affinity estimate (log intensity, higher = more binding, comparable within an allelic series) with PROP1 [9]; 9.82 upbm affinity estimate (log intensity, higher = more binding, comparable within an allelic series) with HESX1 [10]. For the same sequence, the binding signal in the assay with PROP1 [11] is 11.9 upbm affinity estimate (log intensity, higher = more binding, comparable within an allelic series); with ALX3 [12], 10.8 upbm affinity estimate (log intensity, higher = more binding, comparable within an allelic series); in the assay with HESX1 [13], 11.6 upbm affinity estimate (log intensity, higher = more binding, comparable within an allelic series); in the assay with ALX3 [14], 10.2 upbm affinity estimate (log intensity, higher = more binding, comparable within an allelic series); with PROP1 [15] it was 7.65 upbm affinity estimate (log intensity, higher = more binding, comparable within an allelic series); in the assay with HESX1 [16], 7.98 upbm affinity estimate (log intensity, higher = more binding, comparable within an allelic series). The binding signal was 12.6 upbm affinity estimate (log intensity, higher = more binding, comparable within an allelic series) with ALX1 [17] and 8.46 upbm affinity estimate (log intensity, higher = more binding, comparable within an allelic series) with ALX3 [18].

As for CAATTATG, the binding signal with HESX1 [1] was 12.7 upbm affinity estimate (log intensity, higher = more binding, comparable within an allelic series); with SHOX [2] it was 12.1 upbm affinity estimate (log intensity, higher = more binding, comparable within an allelic series); in the assay with ALX4 it was 13.1 upbm affinity estimate (log intensity, higher = more binding, comparable within an allelic series); with HESX1 [3] it was 12.9 upbm affinity estimate (log intensity, higher = more binding, comparable within an allelic series); with MSX2 it was 12.8 upbm affinity estimate (log intensity, higher = more binding, comparable within an allelic series); in the assay with ALX1 [4], 11.7 upbm affinity estimate (log intensity, higher = more binding, comparable within an allelic series). For the same sequence, the binding signal was 8.45 upbm affinity estimate (log intensity, higher = more binding, comparable within an allelic series) in the assay with ALX3 [5]; 9.62 upbm affinity estimate (log intensity, higher = more binding, comparable within an allelic series) in the assay with SHOX [6]; 11.4 upbm affinity estimate (log intensity, higher = more binding, comparable within an allelic series) in the assay with ALX1 [7]; 12.4 upbm affinity estimate (log intensity, higher = more binding, comparable within an allelic series) in the assay with ALX3 [8]; 11.5 upbm affinity estimate (log intensity, higher = more binding, comparable within an allelic series) with PROP1 [9]; 9.11 upbm affinity estimate (log intensity, higher = more binding, comparable within an allelic series) with HESX1 [10]. Further, the binding signal is 11.5 upbm affinity estimate (log intensity, higher = more binding, comparable within an allelic series) with PROP1 [11]; 10.5 upbm affinity estimate (log intensity, higher = more binding, comparable within an allelic series) in the assay with ALX3 [12]; 11.2 upbm affinity estimate (log intensity, higher = more binding, comparable within an allelic series) in the assay with HESX1 [13]; 9.96 upbm affinity estimate (log intensity, higher = more binding, comparable within an allelic series) with ALX3 [14]; 7.66 upbm affinity estimate (log intensity, higher = more binding, comparable within an allelic series) with PROP1 [15]; 7.82 upbm affinity estimate (log intensity, higher = more binding, comparable within an allelic series) with HESX1 [16]. For the same sequence, the binding signal is 12.3 upbm affinity estimate (log intensity, higher = more binding, comparable within an allelic series) with ALX1 [17] and 8.59 upbm affinity estimate (log intensity, higher = more binding, comparable within an allelic series) with ALX3 [18].

Take ATAATTAG: the binding signal is 13.4 upbm affinity estimate (log intensity, higher = more binding, comparable within an allelic series) in the assay with HESX1 [1]; 13 upbm affinity estimate (log intensity, higher = more binding, comparable within an allelic series) with SHOX [2]; 14.2 upbm affinity estimate (log intensity, higher = more binding, comparable within an allelic series) with ALX4; 13.4 upbm affinity estimate (log intensity, higher = more binding, comparable within an allelic series) with HESX1 [3]; 13.2 upbm affinity estimate (log intensity, higher = more binding, comparable within an allelic series) with MSX2; 12.3 upbm affinity estimate (log intensity, higher = more binding, comparable within an allelic series) with ALX1 [4]. In addition, the binding signal with ALX3 [5] was 8.56 upbm affinity estimate (log intensity, higher = more binding, comparable within an allelic series); with SHOX [6], 10.3 upbm affinity estimate (log intensity, higher = more binding, comparable within an allelic series); with ALX1 [7], 11.9 upbm affinity estimate (log intensity, higher = more binding, comparable within an allelic series); with ALX3 [8], 12.9 upbm affinity estimate (log intensity, higher = more binding, comparable within an allelic series); with PROP1 [9], 12.1 upbm affinity estimate (log intensity, higher = more binding, comparable within an allelic series); in the assay with HESX1 [10], 9.82 upbm affinity estimate (log intensity, higher = more binding, comparable within an allelic series). The binding signal was 12.1 upbm affinity estimate (log intensity, higher = more binding, comparable within an allelic series) in the assay with PROP1 [11]; 11.2 upbm affinity estimate (log intensity, higher = more binding, comparable within an allelic series) in the assay with ALX3 [12]; 12 upbm affinity estimate (log intensity, higher = more binding, comparable within an allelic series) in the assay with HESX1 [13]; 10.8 upbm affinity estimate (log intensity, higher = more binding, comparable within an allelic series) in the assay with ALX3 [14]; 7.99 upbm affinity estimate (log intensity, higher = more binding, comparable within an allelic series) with PROP1 [15]; 8.28 upbm affinity estimate (log intensity, higher = more binding, comparable within an allelic series) with HESX1 [16]. Moreover, the binding signal was 12.9 upbm affinity estimate (log intensity, higher = more binding, comparable within an allelic series) with ALX1 [17] and 8.75 upbm affinity estimate (log intensity, higher = more binding, comparable within an allelic series) in the assay with ALX3 [18].

These data come from article PMC11006913.
